Structures are written as SMILES. Values without a mark were called inactive. Results filed as inconclusive are left out. The source made the active and inactive calls. Unless noted, calls follow the shape of the full dose curve.

The target of test [1] is Gonadotropin-releasing hormone receptor (Homo sapiens) (UniProt P30968). Kind of test: Human gonadotropin-releasing hormone receptor (GnRHR) small molecule agonists, calcium flux assay in GnRHR-HEK293 cells (AID 1920063). Also: nearly all actives have a fitted effect of over 35% in size. Also: potency is read from the fitted curve at half-maximal effect. In outline: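 Tox21-format agonist screen using human GnRHR-expressing HEK293 cells and a fluorescent calcium dye; kinetic 3-min fluorescence reading after compound addition, 15-point concentration series run in triplicate.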
(In general: Calcium assays in cells follow changes in intracellular calcium, usually with a dye or a luminescent sensor.)

Test [2] concerns the target KiSS-1 receptor (Homo sapiens) (UniProt Q969F8). Kind of test: Human kisspeptin (KISS1R) small molecule agonists, calcium flux assay in KISS1R-HEK293 cells (AID 1920064; active = well fitted activation curve with a large enough effect in the repeat runs). In outline: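 Intracellular calcium mobilization in KISS1R-HEK293 cells was recorded by fluorescence (Ex/Em 480/540) for 3 min following compound addition to cells pre-loaded 1 h with calcium dye.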

Test [3] in a line: G protein-coupled receptor (GPCR) small molecule agonists, calcium flux assay: HEK293 wild type cell line counter screen (AID 1920065). In outline: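 In this agonist-mode screen, ATP is the positive control and DMSO the vehicle. Cells grow 18 h before a 1 h dye incubation at 37 C; signal is taken at Ex/Em 480/540 over 3 min.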
Test [4] can be described thus: p53 small molecule agonists, cell-based qHTS assay with human liver microsomes (AID 1963577).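 Also: p53 response element beta-lactamase reporter cells with liver microsomes plus NADPH.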 In outline: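 Metabolically competent format: test substances, human liver microsomes and NADPH (both 0.5 mg/mL final) incubated with p53RE-bla cells 16 h at 37 C. Beta-lactamase reporter signal then quantified by fluorescence.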
A general note: qHTS replaces the single test concentration by a dilution series.

The nature of test [5]: p53 small molecule agonists, cell-based qHTS assay with human liver microsomes: qHTS cell viability counter screen (AID 1963579). Also: nearly all actives have a fitted effect of over 45% in size. Also: potency is read from the fitted curve at half-maximal effect. A digest of the protocol: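 Tox21 library compounds, delivered from DMSO stocks, were tested on p53RE-bla cells together with 0.5 mg/mL human liver microsomes and 0.5 mg/mL NADPH (final) over 16 h at 37 C; CellTiter-Glo luminescence served as the cytotoxicity measure.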

Test [6] can be described thus: p53 small molecule agonists, cell-based qHTS assay with rat liver microsomes: qHTS cell viability counter screen (AID 1963580). Also: nearly all actives have a fitted effect of over 45% in size. In outline: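 HCT-116 p53RE-bla, 4,000 cells/well, 5 h pre-incubation; cpd + rat liver microsomes 0.5 mg/mL + NADPH 0.5 mg/mL (final); 16 h, 37 C; CellTiter-Glo, 30 min RT; luminescence.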
The nature of test [7]: p53 small molecule agonists, cell-based qHTS assay: qHTS cell viability counter screen (AID 1963581). Also: nearly all actives have a fitted effect of over 45% in size. In outline: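 Compounds are pinned onto HCT-116 p53RE-bla cells and left 16 h at 37 C. Following the reporter FRET read, ATP is quantified by CellTiter-Glo luminescence after 30 min at room temperature.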
In test [8] the target is 5-hydroxytryptamine receptor 2A (Homo sapiens) (UniProt P28223). Kind of test: 5-hydroxytryptamine receptor 2A (HTR2A) small molecule antagonists, cell-based qHTS assay (AID 1963586). Also: nearly all actives have a fitted effect of over 45% in size. In outline: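 Antagonist-mode intracellular calcium assay: DOI (4 nM) added after 5 min compound pre-incubation at room temperature to dye-loaded HTR2A-CHO cells. Fluorescence followed for 3 min, sampled every second.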

For test [9], the target named is Muscarinic acetylcholine receptor M1 (Homo sapiens) (UniProt P11229). Description: Cholinergic receptor muscarinic 1 (CHRM1) small molecule antagonists, cell-based qHTS assay (AID 1963588). Also: nearly all actives have a fitted effect of over 40% in size. In outline:
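CHRM1-CHO calcium-flux assay, antagonist mode. Cells were seeded 18 h, dye-loaded 1 h at 37 C and given compound for 5 min at RT, then acetylcholine was added at 50nM. FDSS fluorescence was read 3 min; 15 concentrations, three runs.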

Test [10] has the same target. Description: Cholinergic receptor muscarinic 1 (CHRM1) small molecule agonists, cell-based qHTS assay (AID 1963589). Also: nearly all actives have a fitted effect of over 35% in size. In outline:
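Stable CHRM1-CHO cells (human receptor) were incubated 18 h, dye-loaded for 1 h at 37 C and exposed to test compounds for agonist activity, with calcium-dependent fluorescence followed kinetically.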

Test [11] addresses Beta-2 adrenergic receptor (Homo sapiens) (UniProt P07550). Description: Adrenergic beta2 receptor (ADRB2) small molecule agonists, cell-based qHTS assay (AID 1963593). Also: potency is read from the fitted curve at half-maximal effect.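 As to activation: CHO cells stably overexpressing human ADRB2.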 In outline:
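CHO cells stably over-expressing ADRB2 were plated overnight at 37C, then dosed with compounds plus a stimulation mix containing 100uM IBMX and 25uM Ro-20-1724 for 0.5hr at room temperature. cAMP was measured by HTRF competition, 1hr.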

Test [12] has as its target D(2) dopamine receptor (Homo sapiens) (UniProt P14416). Description: Dopamine D2 receptor (DRD2) small molecule agonists, cell-based qHTS assay (AID 1963594). Also: nearly all actives have a fitted effect of over 35% in size. In outline:
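cAMP accumulation in DRD2-HEK293 cells measured by HTRF after 1 h detection; compounds added 10 min before NKH477 (200nM […]) forskolin-analogue stimulation, 30 min at room temperature, with Ro20-1724 present at 0.1 mM final.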

Test [13] has the same target. Kind of test: Dopamine D2 receptor (DRD2) small molecule antagonists, cell-based qHTS assay (AID 1963595; active = well fitted inhibition curve with a large enough effect in the signal ratio in the repeat runs, with a control signal flat; the % refers to the signal ratio; also: potency is read from the fitted curve at half-maximal effect). A digest of the protocol:
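Stable D2 receptor HEK293 line, 24 h after seeding. Compound preincubated 10 min, then quinpirole (12 nM) with forskolin analogue NKH477 (200 nM), 30 min, room temperature. Detection by time-resolved FRET of cAMP.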

The nature of test [14]: p53 small molecule agonists, cell-based qHTS assay with rat liver microsomes (AID 1963578). A digest of the protocol:
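Each plate received p53RE-bla cells, then compound, then rat liver microsomes and NADPH (both 0.5 mg/mL final). Plates were held 16 h at 37 C, and beta-lactamase activity was detected with LiveBLAzer over 2 h.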

Test [15] in a line: p53 small molecule agonists, cell-based qHTS assay (AID 1963582; active = well fitted activation curve with a large enough effect in the signal ratio in the repeat runs, not every such curve was filed as active; the % refers to the signal ratio). A digest of the protocol: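 Agonist activity was scored from beta-lactamase FRET fluorescence in p53RE-bla cells treated 16 h at 37 C with compounds in DMSO, substrate incubation being 2 h at room temperature.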
Test [16] concerns the target 5-hydroxytryptamine receptor 2A (Homo sapiens) (UniProt P28223). Kind of test: 5-hydroxytryptamine receptor 2A (HTR2A) small molecule agonists, cell-based qHTS assay (AID 1963587). Also: nearly all actives have a fitted effect of over 30% in size. In outline: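 Kinetic calcium-flux fluorescence (2 min, 1 sec intervals) after compound addition in agonist mode. HTR2A-CHO cells were cultured 18 h, then dye-loaded 1 h at 37 C.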
Test [17] in a line: cAMP Responsive Elements (CRE) small molecule agonists, cell-based qHTS assay (AID 1963590). A digest of the protocol:
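FRET-based beta-lactamase readout (LiveBLAzer B/G, 2 h RT) quantified CRE activation in HEK 293T CRE-bla cells after 3 h treatment with DMSO-dissolved compounds.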

Test [18] can be described thus: cAMP Responsive Elements (CRE) small molecule antagonists, cell-based qHTS assay (AID 1963591; active = well fitted inhibition curve with a large enough effect in the signal ratio in the repeat runs, not every such curve was filed as active; the % refers to the signal ratio). In outline: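 qHTS in CRE-bla HEK 293T cells: compound in DMSO, then 0.25 uM NKH477 (final), 3 h at 37 °C/5% CO2; beta-lactamase FRET read-out after 2 h substrate incubation.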
Test [19] addresses Beta-2 adrenergic receptor (Homo sapiens) (UniProt P07550). Description: Adrenergic beta2 receptor (ADRB2) small molecule antagonists, cell-based qHTS assay (AID 1963592). Also: nearly all actives have a fitted effect of over 50% in size. Also: potency is read from the fitted curve at half-maximal effect. As to activity change, negative = inhibition: series mostly up to about 92 µM. In outline:
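Cells (CHO, stable ADRB2 overexpression) incubated 18-20hr at 37C; compounds added from DMSO; agonist mix (1nM isoproterenol, 100uM IBMX, 25uM Ro-20-1724) added; 0.5hr RT; d2-cAMP and anti-cAMP-cryptate added; 1hr RT; 665/615 nm read.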
% is scaled to controls: 0 for no effect and ±100 for the full control effect.

Chain of Gonadotropin-releasing hormone receptor (Homo sapiens) (P30968 whole entry, looked up): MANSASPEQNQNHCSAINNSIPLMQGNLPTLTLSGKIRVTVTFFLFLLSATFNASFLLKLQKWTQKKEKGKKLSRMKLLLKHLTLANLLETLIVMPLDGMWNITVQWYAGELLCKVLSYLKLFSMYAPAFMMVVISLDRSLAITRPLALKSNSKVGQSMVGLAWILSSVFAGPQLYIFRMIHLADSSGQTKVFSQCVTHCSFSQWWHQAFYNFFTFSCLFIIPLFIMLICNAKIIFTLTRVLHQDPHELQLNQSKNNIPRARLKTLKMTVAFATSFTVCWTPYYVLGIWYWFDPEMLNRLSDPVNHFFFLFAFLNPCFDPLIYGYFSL
Chain of D(2) dopamine receptor (Homo sapiens) (P14416 whole entry, looked up): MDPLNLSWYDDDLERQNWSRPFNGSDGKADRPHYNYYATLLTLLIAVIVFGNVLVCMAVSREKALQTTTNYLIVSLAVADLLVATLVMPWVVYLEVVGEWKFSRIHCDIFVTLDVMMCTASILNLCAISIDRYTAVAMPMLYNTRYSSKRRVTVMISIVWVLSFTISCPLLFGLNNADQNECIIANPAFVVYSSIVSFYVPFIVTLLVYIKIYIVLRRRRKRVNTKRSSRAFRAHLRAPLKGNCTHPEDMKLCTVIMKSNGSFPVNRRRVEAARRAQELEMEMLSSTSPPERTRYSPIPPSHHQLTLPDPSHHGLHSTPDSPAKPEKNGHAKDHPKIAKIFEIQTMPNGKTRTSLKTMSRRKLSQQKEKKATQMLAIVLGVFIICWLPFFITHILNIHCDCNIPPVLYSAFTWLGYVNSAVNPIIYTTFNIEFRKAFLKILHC
Chain of Muscarinic acetylcholine receptor M1 (Homo sapiens) (P11229 whole entry, looked up): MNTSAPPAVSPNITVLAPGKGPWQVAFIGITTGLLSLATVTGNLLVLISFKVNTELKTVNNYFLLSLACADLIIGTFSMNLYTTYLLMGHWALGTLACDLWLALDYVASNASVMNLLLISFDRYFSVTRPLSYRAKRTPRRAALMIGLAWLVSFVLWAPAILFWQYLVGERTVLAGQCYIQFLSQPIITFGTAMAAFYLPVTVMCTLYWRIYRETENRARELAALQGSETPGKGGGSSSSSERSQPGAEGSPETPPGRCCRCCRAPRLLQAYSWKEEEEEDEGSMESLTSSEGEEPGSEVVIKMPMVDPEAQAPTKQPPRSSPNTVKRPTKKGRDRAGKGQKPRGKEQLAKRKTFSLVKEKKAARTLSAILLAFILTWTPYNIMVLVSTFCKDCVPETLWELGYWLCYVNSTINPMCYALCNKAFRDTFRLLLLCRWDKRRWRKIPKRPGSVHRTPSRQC
Chain of KiSS-1 receptor (Homo sapiens) (Q969F8 whole entry, looked up): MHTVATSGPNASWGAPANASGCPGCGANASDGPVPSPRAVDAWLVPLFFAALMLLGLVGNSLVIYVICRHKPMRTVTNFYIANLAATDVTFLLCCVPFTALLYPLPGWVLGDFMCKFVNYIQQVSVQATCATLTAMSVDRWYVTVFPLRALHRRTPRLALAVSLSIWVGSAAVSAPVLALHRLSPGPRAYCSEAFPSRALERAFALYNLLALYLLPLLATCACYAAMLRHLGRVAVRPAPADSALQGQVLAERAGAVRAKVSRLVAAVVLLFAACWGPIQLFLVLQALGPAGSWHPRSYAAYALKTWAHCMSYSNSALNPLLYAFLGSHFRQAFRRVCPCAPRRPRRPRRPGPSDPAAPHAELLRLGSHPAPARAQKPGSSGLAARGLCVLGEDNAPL
Chain of Beta-2 adrenergic receptor (Homo sapiens) (P07550 whole entry, looked up): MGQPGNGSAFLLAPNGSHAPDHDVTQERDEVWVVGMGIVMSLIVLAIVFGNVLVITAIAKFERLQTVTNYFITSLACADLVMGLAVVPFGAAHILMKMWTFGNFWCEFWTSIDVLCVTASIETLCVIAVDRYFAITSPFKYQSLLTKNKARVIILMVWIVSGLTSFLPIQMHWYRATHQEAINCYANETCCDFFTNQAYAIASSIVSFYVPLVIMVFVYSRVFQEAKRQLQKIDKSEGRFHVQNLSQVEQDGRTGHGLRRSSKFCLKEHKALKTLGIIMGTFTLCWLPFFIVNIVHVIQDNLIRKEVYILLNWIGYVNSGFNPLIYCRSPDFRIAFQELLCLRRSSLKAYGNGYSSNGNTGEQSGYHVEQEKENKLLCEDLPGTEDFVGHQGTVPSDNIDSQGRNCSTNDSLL
Chain of 5-hydroxytryptamine receptor 2A (Homo sapiens) (P28223 whole entry, looked up): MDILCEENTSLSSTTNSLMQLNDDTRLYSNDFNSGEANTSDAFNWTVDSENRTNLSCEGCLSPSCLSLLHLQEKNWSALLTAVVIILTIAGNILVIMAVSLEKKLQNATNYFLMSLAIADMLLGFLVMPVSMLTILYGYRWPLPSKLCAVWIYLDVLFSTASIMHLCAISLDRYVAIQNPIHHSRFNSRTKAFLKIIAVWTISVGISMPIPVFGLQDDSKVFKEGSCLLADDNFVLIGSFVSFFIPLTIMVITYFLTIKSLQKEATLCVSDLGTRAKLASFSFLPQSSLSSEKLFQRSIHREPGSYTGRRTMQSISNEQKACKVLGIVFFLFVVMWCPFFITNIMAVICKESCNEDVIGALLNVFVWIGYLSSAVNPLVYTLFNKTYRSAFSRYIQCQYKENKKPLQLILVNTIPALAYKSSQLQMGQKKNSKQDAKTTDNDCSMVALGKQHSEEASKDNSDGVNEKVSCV

On to `Cc1ccc(C(=O)Oc2ccc(C(O)CNC(C)(C)C)cc2OC(=O)c2ccc(C)cc2)cc1` (stereo not drawn), for which the Potency is 53.5 nM (active) in [1], 397 nM (active) in test [5], 84.1 nM (active) in test [11] and 841 nM (active) in test [13]. Further, the result in test [2] and in test [3] was inactive. The Potency result in [4], in [6], in test [7], in test [8], in test [9] and in [10] was “inactive” throughout. Also, the Potency result in [12] was “inactive”.
For the compound `Cc1cccc(C)c1NC(=O)CN1CCCC1`, the Potency entry in test [1], in test [14], in [5], in test [6], in test [7] and in test [15] was “inactive” each time. Further, the Potency entry in [16], in test [9], in [10], in test [17], in test [18] and in [19] was “inactive” each time. Besides, the Potency result in test [13] was “inactive”. Moreover, the outcome in [3] was inactive.
On to `O=C(O)C[C@H](O)C[C@H](O)/C=C/c1c(C2CC2)nc2ccccc2c1-c1ccc(F)cc1`, for which, in test [1], the activity change was -1.52% [at 11.8 µM, active compounds read high]. The activation was -0.214% [at 15.8 µM] in [2]; -0.173% [at 11.8 µM] in test [3]; -4.07% [at 13.6 µM] in [14]; -0.297% [at 15.8 µM] in [10]; 0.303% [at 19 µM] in test [17]; -0.0463% [at 19 µM] in test [12]. In addition, the activity change, negative = cytotoxicity in test [5] is -1.08% [at 13.5 µM]; in test [6], 1.65% [at 13.5 µM]; in [7] it was 0.0104% [at 13.5 µM]. In addition, the activity, negative = inhibition is -9.13% [at 12.7 µM] in test [8] and 7.39% [at 12.6 µM] in test [9]. For the same compound, the activity change, negative = inhibition in test [19] is -0.968% [at 19 µM]; in test [13] it was 4% [at 18.9 µM].
As to `CC(C)(C)NCC(O)COc1ccc(NC(=O)NC2CCCCC2)cc1` (stereo not drawn), the Potency result in test [1], in test [4], in test [14], in test [5], in test [7] and in test [15] was “inactive” each time. For the same compound, the Potency result in test [8], in test [16], in [9], in test [10], in [18] and in test [13] was “inactive” each time. The outcome in test [2] was inactive. Besides, in test [19], the Potency was 4730 nM (active).
On to `Cn1c(=O)[nH]c2ncn(C)c2c1=O`, for which the Potency result in test [1], in test [4], in [14], in [6], in test [7] and in [15] was “inactive” throughout. Moreover, the Potency result in test [8], in test [16], in test [17], in test [19], in [12] and in test [13] was “inactive” throughout. For the same compound, the outcome in [3] was inactive.
Regarding `Cc1ncc([N+](=O)[O-])n1CC(C)O` (stereo not drawn), the Potency entry in test [1], in test [14], in test [5], in [6], in test [7] and in test [17] was “inactive” each time. For the same compound, the Potency entry in test [18], in test [19], in test [11], in [12] and in [13] was “inactive” throughout. In addition, the result in [2] and in test [3] was inactive.
Consider `CCOC(=O)Cn1cccc1-c1nc(-c2ccc(OC)cc2)c(-c2ccc(OC)cc2)s1`, for which the result in test [2] and in [3] was inactive. The Potency entry in [4], in test [14], in [5], in test [6], in test [7] and in test [15] was “inactive” throughout. Further, the Potency result in [16], in test [9], in test [10], in test [17], in [18] and in test [19] was “inactive” throughout. The Potency entry in test [11], in test [12] and in test [13] was “inactive” in each case.
For the compound `CCCCN(C)C`, the Potency entry in test [1], in [14], in [5], in [6], in test [7] and in test [15] was “inactive” in each case. In addition, the Potency entry in test [16], in [17], in test [18], in test [11], in test [12] and in [13] was “inactive” throughout. Further, the outcome in test [2] was inactive.
With `O=C(O)Cc1sc(-c2ccccc2)nc1-c1ccc(Cl)cc1`, the Potency result in test [1], in test [4], in test [5], in test [6], in test [8] and in test [16] was “inactive” each time. The Potency entry in test [10], in test [19], in test [11] and in [13] was “inactive” throughout. The outcome in test [2] and in test [3] was inactive.

The values above are taken from PubChem BioAssay (Tox21).
